Test results published in ChEMBL document CHEMBL4513216, “Probing the Open Global Health Chemical Diversity Library for Multistage-Active Starting Points for Next-Generation Antimalarials” (ACS Infect Dis, 2020).
The campaign covered roughly 69,000 compounds. About 8,600 (12%) showed an effect of 50% or more. For the sample, strong results were picked, then their nearest neighbours and some compounds at random.

Tested on: Plasmodium berghei
Experiment: Screen against P. berghei liver stage (PbLuc), transformed with Luciferase, at 10uM
Assay type: functional, HepG2
Conditions: tested at 10 uM

Going from `Cc1nc(C(=O)N2CCN(S(=O)(=O)N(C)C)CC2)c(-c2ccccc2)s1` to `COc1ccccc1C(C)NC(=O)N1CCC(n2cncn2)CC1` (configuration not stated), the INHIBITION falls from 36.6% to 11.2%.

Going from `CCN1C[C@H]2CCN(C(=O)NC)CC[C@H]2S1(=O)=O` to `CCOc1ccccc1CNC(=O)N1CCC(n2cncn2)CC1`, the INHIBITION rises from -0.813% to 63.5%.

Compared with `O=C(NCc1ccccc1CN1CCC(O)CC1)Nc1ccccn1`, `O=C(NCc1ccccc1CN1CCC(O)CC1)Nc1ccccc1` is lower in INHIBITION: 52% for the first, 40.2% for the second.

Going from `O=C(NCc1ccccc1CN1CCC(O)CC1)Nc1ccncc1` to `Cc1ccccc1CNC(=O)N1CCC(n2cncn2)CC1`, the INHIBITION rises from -8.19% to 4.52%.

Compared with `COC(=O)c1cc(CN2CCC(c3noc(C)n3)CC2)c(C)s1`, `CC(C)Cc1noc(CN2CCOCC2)n1` is lower in INHIBITION: 7.24% for the first, 1.48% for the second.

Going from `Cc1cc(F)cc(NC(=O)N(C)CC(C)(CO)CO)c1` to `CCC(C)NC(=O)CCc1ccc(OCC(F)(F)F)c(OC)c1` (configuration not stated), the INHIBITION rises from -31.38% to 31.9%.

Compared with `FC(F)(F)CCc1ccnc(NC2CCC(n3cnnc3)CC2)n1` (configuration not stated), `NC1CCC(Nc2nccc(CCC(F)(F)F)n2)CC1` (configuration not stated) is higher in INHIBITION: 32.3% for the first, 75.6% for the second.

First: N[C@@H]1CC[C@@H](Nc2nccc(CCC(F)(F)F)n2)C1
Second: CCOc1ncccc1CNC(=O)N1CCC(n2cncn2)CC1
The INHIBITION of the first is lower: 7.4% for the first, 11.4% for the second.

Compared with `CCc1csc(C2CCCN(C(=O)c3cc(C4CC4)[nH]n3)C2)n1` (configuration not stated), `COc1cc(Cl)ccc1CNC(=O)N1CCC(n2cncn2)CC1` is lower in INHIBITION: 27.8% for the first, 0.411% for the second.

Compared with `O=C(Cc1cccnc1)N1CCC2(CC1)CCN(C1CCOCC1)CC2`, `CCOc1ncccc1NC(=O)N1CCC(n2cncn2)CC1` is lower in INHIBITION: 8.44% for the first, -2.98% for the second.

Going from `COc1ccccc1CCNC(=O)N1CCC(n2cncn2)CC1` to `CC(C)Oc1ccccc1CNC(=O)N1CCC(n2cncn2)CC1`, the INHIBITION rises from 16.9% to 51.3%.

Going from `CC(C)Oc1ccccc1NC(=O)N1CCC(n2cncn2)CC1` to `CC(C)Oc1ncccc1CNC(=O)NC(C)c1cccs1` (configuration not stated), the INHIBITION falls from 56.6% to 43.6%.

Compared with `CCS(=O)(=O)N1C[C@@H](O)[C@H](Oc2cccc(F)c2)C1`, `O=S(=O)(Cc1ccc(F)cc1F)NCCOc1cccnc1` is higher in INHIBITION: -18.8% for the first, 46.1% for the second.

Going from `Cc1cc(C)n(-c2ccc(C(=O)NCC(CO)Cc3cccs3)cc2)n1` (configuration not stated) to `CC[C@H](Cn1ncc2ccccc2c1=O)NC(=O)c1ccccn1`, the INHIBITION rises from 23.9% to 31.3%.

Going from `CN(C)C(=O)C1CCc2nnc(CNC(=O)c3ccc(Cl)cc3Cl)n21` (configuration not stated) to `CC1CCCCN1Cc1nc(Cc2ccccc2)no1` (configuration not stated), the INHIBITION falls from 27.5% to 20.2%.

Going from `CC1COCCN1Cc1noc(C(C)(C)C)n1` (configuration not stated) to `CC1COCCN1Cc1nc(C(C)(C)C)no1` (configuration not stated), the INHIBITION falls from 38.7% to 15.2%.

Compared with `CC(C)c1noc(CN2CCOCC2C)n1` (configuration not stated), `CC(C)Cc1noc(CN2CCOCC2C)n1` (configuration not stated) is higher in INHIBITION: 17.5% for the first, 51% for the second.

Going from `CC1COCCN1Cc1nc(Cc2ccccc2)no1` (configuration not stated) to `CCCc1noc(CN2CCOCC2C)n1` (configuration not stated), the INHIBITION rises from 54.4% to 65.6%.

With `CC1COCCN1Cc1nc(-c2cccs2)no1` (configuration not stated) the INHIBITION was 22.9%.
